# Test results published in PubChem BioAssay (EPA / NIEHS).
# Inconclusive results are not listed. Calls of active or inactive are those of the source. The calls were made as follows: active = hit-call score of the fitted dose curve at least 0.9, where 1 is the maximum; inconclusive = response in the unintended direction; inactive = score below 0.9.
# Experiments:
# [1] = Tanguay_ZF_120hpf_ActivityScore_legacy: (Legacy) Oregon State University Tanguay Lab 120 Hour Post-fertilization zebrafish Assay Score for Activity (AID 2283742)
# Procedure, shortened: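 Binary scoring of mortality and morphology by brightfield at 24 and 120 hpf, summarised into one activity score from 18 components relative to DMSO. Wild-type Tropical 5D zebrafish, chorion removed at 4 hpf, static exposure 6–120 hpf, 28 °C.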
# [2] = ACEA_AR_agonist_AUC_viability: ACEA Biosciences xCELLigence Real-Time Cell Analysis on Androgen Receptor Agonism for Viability (AID 2283775)
# Procedure, shortened: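 Viability endpoint from xCELLigence impedance in 22Rv1 prostate cells at 80 h. Eight-point series, 100 uM maximum final.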
# [3] = ACEA_AR_antagonist_AUC_viability: ACEA Biosciences xCELLigence Real-Time Cell Analysis on Androgen Receptor Antagonism for Viability (AID 2283776);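 also: area under impedance growth curve at 80 h after dosing as viability; hits lower the growth signal relative to DMSO meaning cytotoxicity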
# Procedure, shortened: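 22Rv1 human prostate cancer cells were seeded on electrode plates, monitored overnight, then exposed to eight 1:4 dilutions from 100 uM final. Impedance-based growth kinetics at 80 h gave an AUC viability endpoint normalized to DMSO.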
# [4] = test system: chicken Androgen Receptor (AR), gene 422165; test: ATG_chAR_XSP1: Attagene TRANS-FACTORIAL Multi-Species (XSP1) HepG2 Assay for chicken Androgen Receptor (AR) (AID 2283768)
# Procedure, shortened: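 Reporter mRNA read by RT-PCR with fluorescent labelling and capillary electrophoresis 24 h after chemical dosing of transiently transfected HepG2 cells. Chicken AR-Gal4 chimera, partially stimulated with 3 nM 6-alpha-fluorotestosterone; activity fitted upward relative to DMSO.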
# [5] = test system: zebrafish Androgen Receptor (AR), gene 100005148; test: ATG_zfAR_XSP1: Attagene TRANS-FACTORIAL Multi-Species (XSP1) HepG2 Assay for zebrafish Androgen Receptor (AR) (AID 2283771)
# Procedure, shortened: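 Gain-of-signal versus DMSO was measured as reporter transcripts quantified by RT-PCR, fluorescent labelling and capillary electrophoresis after 24 h chemical exposure. The cells were HepG2 expressing a chimeric zebrafish AR-GAL4, co-stimulated with 3 nM 6-alpha-fluorotestosterone.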
# [6] = target: zebrafish Estrogen Receptor (ESR1), esr1 (gene 259252) (UniProt P57717); test: ATG_zfER1_XSP1: Attagene TRANS-FACTORIAL Multi-Species (XSP1) HepG2 Assay for zebrafish Estrogen Receptor (ESR1) (AID 2283772)
# Procedure, shortened: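 Transfect HepG2 with GAL4-UAS multi-reporter constructs; treat 24 h (medium carries 3 nM 6-alpha-fluorotestosterone); extract RNA, reverse-transcribe, PCR-amplify, FAM-label, digest with HpaI; resolve by capillary electrophoresis and compare against DMSO baseline.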
# [7] = test system: zebrafish Estrogen Receptor (ESR2B), gene 317733; test: ATG_zfER2b_XSP1: Attagene TRANS-FACTORIAL Multi-Species (XSP1) HepG2 Assay for zebrafish Estrogen Receptor (ESR2B) (AID 2283773)
# Procedure, shortened: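 Medium contained 3 nM 6-alpha-fluorotestosterone. Reporter mRNA induction by exogenous zebrafish ER2b-Gal4 chimera was read 24 h post-dose in transiently transfected HepG2 cells, using RT-PCR, fluorescent labelling, HpaI digestion and capillary electrophoresis.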
# [8] = test system: frog Estrogen Receptor (ESR2), gene 100174814; test: ATG_frER2_XSP1: Attagene TRANS-FACTORIAL Multi-Species (XSP1) HepG2 Assay for frog Estrogen Receptor (ESR2) (AID 2283774)
# Procedure, shortened: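 Reporter mRNA from a multiplexed TRANS system, measured by RT-PCR with fluorescent labelling and capillary electrophoresis, 24 hours after chemical exposure. Human HepG2 liver cells carried exogenous frog ER-Gal4 chimera; medium included 3 nM 6-alpha-fluorotestosterone; increases versus DMSO analysed.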
# [9] = test system: zebrafish Estrogen Receptor (ESR2A), gene 317734; test: ATG_zfER2a_XSP1: Attagene TRANS-FACTORIAL Multi-Species (XSP1) HepG2 Assay for zebrafish Estrogen Receptor (ESR2A) (AID 2283778)
# Procedure, shortened: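 Reporter transcripts were quantified by RT-PCR, 6-FAM labelling, HpaI digestion and capillary electrophoresis after 24 h dosing. The cells were HepG2 transiently carrying a zebrafish ER2a–Gal4 construct plus multiplexed UAS reporters; medium contained 3 nM 6-alpha-fluorotestosterone.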
# zebrafish Estrogen Receptor (ESR1), esr1 (gene 259252), sequence (P57717 whole entry, looked up, the tested form may be a part): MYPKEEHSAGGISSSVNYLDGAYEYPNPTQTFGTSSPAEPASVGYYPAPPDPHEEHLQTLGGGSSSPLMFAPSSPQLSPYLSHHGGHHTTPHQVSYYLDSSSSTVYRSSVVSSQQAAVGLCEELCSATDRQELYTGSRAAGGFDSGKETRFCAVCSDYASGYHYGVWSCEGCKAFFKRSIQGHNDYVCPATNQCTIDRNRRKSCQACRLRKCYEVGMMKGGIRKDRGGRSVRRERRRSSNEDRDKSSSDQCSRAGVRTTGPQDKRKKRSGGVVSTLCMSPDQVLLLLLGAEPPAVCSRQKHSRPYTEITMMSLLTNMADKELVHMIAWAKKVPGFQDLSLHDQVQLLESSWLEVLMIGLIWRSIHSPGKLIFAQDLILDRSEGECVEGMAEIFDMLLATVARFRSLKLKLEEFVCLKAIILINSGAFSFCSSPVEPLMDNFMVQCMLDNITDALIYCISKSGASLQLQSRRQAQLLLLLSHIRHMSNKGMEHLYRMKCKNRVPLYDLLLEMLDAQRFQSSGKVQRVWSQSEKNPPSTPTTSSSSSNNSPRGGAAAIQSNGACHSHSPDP
smiles,measurement,setting,value
c1ccc2c(c1)Cc1ccccc1-2,outcome,[1],inactive
same,outcome,[2],inactive
same,outcome,[3],inactive
CCCCCCCCOC(=O)CCCCCCCCC(=O)OCCCCCCCC,outcome,[1],inactive
same,outcome,[2],inactive
same,outcome,[3],inactive
CCOC(=O)CC(O)(CC(=O)OCC)C(=O)OCC,outcome,[1],inactive
CC[C@H](c1ccc(O)cc1)[C@@H](CC)c1ccc(O)cc1,outcome,[4],inactive
same,outcome,[5],inactive
same,AC50,[6],0.114 nM (active)
same,AC50,[7],0.0657 nM (active)
same,AC50,[8],0.101 nM (active)
same,AC50,[9],0.0552 nM (active)
CCC(C)(C)C1CCC(O)CC1 (stereo not drawn),outcome,[5],inactive
same,outcome,[6],inactive
same,AC50,[7],10000 nM (active)
same,outcome,[8],inactive
same,outcome,[9],inactive
